Reference: PubChem BioAssay AID1671190 (National Center for Advancing Translational Sciences (NCATS), 2021)
Out of some 580,000 compounds screened, about 6,100 (1.1%) were called active. A call without a number means that no potency is given here. Not shown: some 15% with an inconclusive outcome. Calls come from the whole dose curve; as a rule, active = well fitted inhibition curve with a large enough effect; inconclusive = small, poorly fitted or top-dose-only effect, or another doubt; inactive = no such curve, though single readings can be large or run the other way. Only a selection was taken, and actives are over-represented in it overall.
Potency is the fitted concentration of half-maximal effect.

These molecules were tested against Polyunsaturated fatty acid lipoxygenase ALOX12 (Homo sapiens) (UniProt P18054) (assay: Primary qHTS assay for inhibitors of human arachidonate 12S-lipoxygenase (ALOX12): Round 2). Conditions: purified 12hLO, xylenol orange hydroperoxide absorbance; series mostly up to 108 µM.
Polyunsaturated fatty acid lipoxygenase ALOX12 (Homo sapiens), sequence (P18054 whole entry, looked up): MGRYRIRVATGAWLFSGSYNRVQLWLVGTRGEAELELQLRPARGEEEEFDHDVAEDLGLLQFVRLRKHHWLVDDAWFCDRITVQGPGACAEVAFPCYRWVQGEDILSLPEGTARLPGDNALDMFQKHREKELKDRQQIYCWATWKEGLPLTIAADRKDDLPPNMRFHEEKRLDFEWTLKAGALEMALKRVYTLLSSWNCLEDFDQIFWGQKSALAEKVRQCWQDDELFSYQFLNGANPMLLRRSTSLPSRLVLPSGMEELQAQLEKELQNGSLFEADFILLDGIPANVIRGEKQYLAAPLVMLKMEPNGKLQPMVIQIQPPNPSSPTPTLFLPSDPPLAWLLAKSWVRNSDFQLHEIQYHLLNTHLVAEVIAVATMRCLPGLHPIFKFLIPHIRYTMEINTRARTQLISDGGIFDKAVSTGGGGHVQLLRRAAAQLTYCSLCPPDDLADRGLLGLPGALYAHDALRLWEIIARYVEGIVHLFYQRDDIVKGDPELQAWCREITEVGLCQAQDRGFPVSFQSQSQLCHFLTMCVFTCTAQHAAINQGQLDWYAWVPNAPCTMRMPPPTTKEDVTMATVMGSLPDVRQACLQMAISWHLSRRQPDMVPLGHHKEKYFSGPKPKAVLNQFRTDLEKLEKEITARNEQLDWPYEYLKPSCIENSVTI
Method in brief: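 Purified human 12hLO at 150 nM in 25 mM Hepes, 0.01% Triton X-100, pH 7.0, preincubated 15 min at room temperature with compound. Reaction started with 40 uM arachidonic acid, 30 min at room temperature. Hydroperoxide measured by Fe-xylenol orange, 573/405 nm absorbance ratio.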
In the case of `O=C(c1ccco1)N1CCN=C1SCc1cccc(Cl)c1`, the Potency is reported as “inactive”.
For `COCCN1C(=O)C(=O)/C(=C(/O)c2ccc(S(=O)(=O)N3CCCCC3)cc2)C1c1ccc(OC)c(OC)c1` (stereo not drawn), the Potency was 14.1 µM (active).
`Cc1ccccc1NC(=O)C(C#N)=C1CCCCC1` was tested, and the Potency was “inactive”.
With `CSc1ccccc1C(=O)NC(C)c1ccccc1` (stereo not drawn) the Potency was “inactive”.
In the case of `CCN(CC)c1nc2ccccc2nc1C(=O)Nc1cc(OC)ccc1OC`, the Potency is reported as “inactive”.
`N#C/C(=C/NC(=O)c1ccccc1)C(=O)N1CCOCC1` was tested, and the Potency was “inactive”.
For `Cc1ccc(-c2csc(C(C#N)=C(O)CN3CCN(C(=O)c4ccco4)CC3)n2)cc1`, the Potency was 44.7 µM (active).
For `Cc1nn2c(c1-c1ccccc1-c1ccccc1)N(C(=O)CN1CCOCC1)CCC2`, the Potency was “inactive”.
With `COc1ccc2nc(N3CCCC(O)C3)c(C#N)cc2c1` (stereo not drawn) the Potency was 50.1 µM (active).
In the case of `N#Cc1ccccc1CN1C(=O)S/C(=C/c2cccn2-c2cccc(C(=O)O)c2)C1=O`, the Potency is reported as “inactive”.
With `COc1cc(NS(=O)(=O)c2ccc(N/C=C(\C=O)c3nc4cc(Cl)ccc4o3)cc2)nc(OC)n1` the Potency was 22.4 µM (active).
`O=C(NC(=S)Nc1ccc(S(=O)(=O)Nc2ncccn2)cc1)c1cccc(Br)c1` was tested, and the Potency was 20 µM (active).
With `COc1ccc(C(=O)NCCSc2ccccc2C)cc1` the Potency was “inactive”.
In the case of `CCOC(=O)C(NC(=O)CC(C)C)(Nc1sc2c(c1C(N)=O)CCCC2)C(F)(F)F` (stereo not drawn), the Potency is reported as “inactive”.
In the case of `COC(=O)C1=C(C)N(Cc2ccccc2C(F)(F)F)C(=NCc2ccc(OC)cc2)NC1c1cccc(C(F)(F)F)c1` (stereo not drawn), the Potency is reported as “inactive”.
`COC(=O)c1ccc(CNC(=O)Cn2cc(C)c(=O)[nH]c2=O)cc1` was tested, and the Potency was “inactive”.
`COc1ccc(-c2cc(N3CCN(C(=O)Cc4cccc(OC)c4)CC3)n[nH]2)cc1` was tested, and the Potency was “inactive”.
In the case of `Cc1cccc(NC(=O)CN2CC3CC(C2)[C@H]2CCCC(=O)N2C3)c1` (stereo partly drawn), the Potency is reported as “inactive”.
In the case of `CC/C(=C(/c1ccccc1)c1ccc(OCC[N+](C)(C)C)cc1)c1ccccc1`, the Potency is reported as 44.7 µM (active).
With `Cc1ccc2nc(COc3cccc(NC(=O)c4cccc(Cl)c4)c3)cc(=O)n2c1` the Potency was “inactive”.
For `CCCc1nc2c(-c3ccc(Cl)cc3)c(C)[nH]n2c(=O)c1Cl`, the Potency was “inactive”.
For `COc1ccc(NC2CC(=O)N(C)C2=O)cc1` (stereo not drawn), the Potency was “inactive”.
In the case of `O=C(CCc1ncc(-c2ccccc2)o1)Nc1nc2ccccc2s1`, the Potency is reported as “inactive”.
`O=C(Cc1ccccc1F)NC(c1ccc2c(c1)CCC2)c1cccs1` (stereo not drawn) was tested, and the Potency was “inactive”.
In the case of `COc1ccc(OCc2n[nH]c(=S)n2N)cc1`, the Potency is reported as 15.8 µM (active).
With `O=C(NCCc1nc2ccccc2[nH]1)c1ccc(N2CCCN(Cc3cccc(F)c3)C2=O)cc1` the Potency was “inactive”.
For `CCc1ccc(NC2Nc3cc(C)nn3S2)cc1` (stereo not drawn), the Potency was 25.1 µM (active).
In the case of `N#Cc1ccccc1S(=O)(=O)N1CCN(Cc2c(O)ccc3ccccc23)CC1`, the Potency is reported as 11.2 µM (active).
In the case of `CCc1ccc(NC(=O)N2CCCC(Cn3cnc4cccnc43)C2)cc1` (stereo not drawn), the Potency is reported as “inactive”.
With `O=S1(=O)CC(N2CCSCC2)CN1Cc1cn(Cc2cccc(Cl)c2)nn1` (stereo not drawn) the Potency was “inactive”.
In the case of `Cc1nn(-c2ccc(C(C)C)cc2)c(C)c1[C@@H]1C=C[C@@H](NC(=O)CC2(CC(=O)O)CCCC2)C1`, the Potency is reported as “inactive”.
For `O=C(CCC1CCCCC1)NC(N1CCCCC1)(C(F)(F)F)C(F)(F)F`, the Potency was “inactive”.
For `CCOc1ccccc1NC(=O)C1CCN(S(=O)(=O)c2c(C)nn(C)c2C)CC1`, the Potency was “inactive”.
`CCOC(=O)C1=C(NC(=S)NC(=O)c2ccccc2)c2ccccc2CC1(C)C` was tested, and the Potency was 22.4 µM (active).
In the case of `CC(=O)NC1(C)CN(Cc2ccc(-c3ccc4c(ccn4C)c3)s2)C1`, the Potency is reported as “inactive”.
In the case of `COc1ccccc1-c1cnc(Nc2ccncc2)c2c1CCO2`, the Potency is reported as “inactive”.
`CCOc1ccc(CNC(=O)c2ncoc2-c2cccs2)cc1OC` was tested, and the Potency was “inactive”.
With `CCCCCOc1ccc2c(C)c(CCC(C)C)c(=O)oc2c1` the Potency was “inactive”.
For `COC(=O)CC(NC(=O)c1nn(C)c(=O)c2ccccc12)c1ccc(F)cc1` (stereo not drawn), the Potency was “inactive”.
`CCOc1cc2[nH]c(=O)n(Cc3ccc(C(=O)NCCN(CC)CC)cc3)c(=O)c2cc1OCC` was tested, and the Potency was “inactive”.
For `O=C(Nc1ccc2c(c1)CCC2)c1cc2c(s1)CN(C1CC1)C2`, the Potency was “inactive”.
For `O=[N+]([O-])c1cccc(-c2noc([C@@H]3C[C@@H](O)CN3Cc3cccnc3)n2)c1`, the Potency was “inactive”.
`N#Cc1ccccc1S(=O)(=O)N1CCN(C(=O)c2cc(-c3ccccc3)nn2-c2ccccc2)CC1` was tested, and the Potency was “inactive”.
For `CCOC(=O)c1c(C)[nH]c(C(=O)OC)c1C`, the Potency was “inactive”.
For `Cc1ccc(C(=O)c2ccccc2C(=O)OCc2ccccc2Cl)cc1`, the Potency was “inactive”.
`N#CCCc1c(O)ccc2ccccc12` was tested, and the Potency was “inactive”.
For `CCOC(=O)/C(=C/c1ccc(Cl)s1)c1nccn1C`, the Potency was “inactive”.
With `O=C1c2c(nc(COc3ccccc3)n2Cc2ccccc2)NCCN1Cc1cccc(Cl)c1` the Potency was “inactive”.
For `O=C(Nc1cccc(Cl)c1)c1csnn1`, the Potency was “inactive”.
For `Cc1ccc(/C=C/C(=O)c2cc3ccccc3o2)s1`, the Potency was “inactive”.
In the case of `[O-]/[N+](=C\c1ccc2ccccc2n1)c1ccccc1`, the Potency is reported as 11.2 µM (active).
With `COc1ccc(C)cc1NC(=O)C(C)N1CCN(S(=O)(=O)Cc2ccccc2)CC1` (stereo not drawn) the Potency was “inactive”.
In the case of `CCC(=O)N1N=C(c2ccc(OC)cc2)CC1c1cn(-c2ccccc2)nc1-c1cccs1` (stereo not drawn), the Potency is reported as “inactive”.
